In PubChem BioAssay (Tox21):
Several values for one entry are separate records, joined by “and”; a condition that tells them apart may be missing. Identical values can stand only once. Inconclusive results are not listed. A call without a number means that no potency is given here. Values without a mark were called inactive. Activity calls are given as the source filed them. The call rests on the fitted dose curve; in most records, active means well fitted inhibition curve with a large enough effect in the repeat runs; inconclusive means weak or mixed curves; inactive means no such curve, though single readings can be large or run the other way.

Test: qHTS assay to identify small molecule antagonists of the thyroid receptor (TR) signaling pathway (AID 743065); further: nearly all actives have a fitted effect of over 55% in size
Settings: GH3.TRE-Luc, T3-stimulated luciferase inhibition, 23.5 h; series mostly up to 70.3 µM
Text: U.S. Tox21 Program National Center for Advancing Translational Sciences [NCATS] NIH Chemical Genomics Center [NCGC] U.S. Environmental Protection Agency [EPA] National Institutes of Environmental Health Sciences [NIEHS] National Toxicology Program [NTP] U.S. Food and Drug Administration [FDA] Tox21 Assay Overview: Thyroid receptor (TR), a nuclear hormone receptor, plays an important role in development, proliferation, differentiation, metabolism, brain function, and cardiovascular system. […] To profile the Tox21 10K compound library in TR signaling, a cell-based GH3-TRE-Luc assay (GH3.TRE-Luc cell line, developed by the laboratory of Dr. Albertinka J. Murk, Wageningen University) was used to measure the inhibition of TR. GH3 (rat pituitary tumor) cells stably expressing a TR activity sensor consisting of two TR response elements and a luciferase reporter gene.
Tox21 Assay Protocol Summary: GH3.TRE-Luc cells were dispensed at 1500 cells/4 uL/well into 1536-well white solid bottom plates using a Multidrop Combi dispenser (Thermo Fisher Scientific Inc., Waltham, MA). After the assay plates were incubated at 37 C for 4 hours, 23 nL of library compound or DMSO controls was transferred to the assay plates by a pintool station (Kalypsys, San Diego, CA), followed by addition of 1 ul of T3 (1 nM, final concentration in the wells) to stimulate TR transactivation. The assay plates were incubated at 37 C for 23.5 h, and then 1 uL of CellTiter-Fluor reagent (Promega, Madision, WI) of measuring cytotoxicity was added to each well using a Bioraptr Flying Reagent Dispenser (FRD) workstation (Beckman Coulter, Indianapolis, IN, USA). The plates were incubated at 37 C and 5% CO2 for additional 30 min, and fluorescence intensity was measured by a ViewLux plate reader (PerkinElmer, Shelton, CT). For measuring luciferase reporter gene activity, 4 uL of ONE-Glo Luciferase Assay reagent (Promega) was added to each well using a Bioraptr FRD (Beckman Coulter), followed by 30 min incubation at room temperature. The luminescence intensity of plates was recorded by a ViewLux plate reader (PerkinElmer, Shelton, CT).
Potency means the concentration at half of the fitted maximal effect.

Row | SMILES | Potency | activity, negative = inhibition
1 | CCN(CC)CCN1C(=O)CN=C(c2ccccc2F)c2cc(Cl)ccc21 | 23.7 µM (active) | –
2 | O=P(Cl)(Cl)Cl | inactive | –
3 | COC(=O)c1ccccc1S(=O)(=O)NC(=O)Nc1nc(C)nc(OC)n1 | inactive | –
4 | c1ccc2nc(N3CCNCC3)ccc2c1 | 29.8 µM (active) | –
5 | COP(=O)(OC)Oc1ccc([N+](=O)[O-])cc1 | inactive | –
6 | CO/N=C(\C(=O)OC)c1ccccc1CO/N=C(\C)c1cccc(C(F)(F)F)c1 | 0.969 µM (active) | –
7 | CCNc1nc(NC(C)C(C)C)nc(SC)n1 (stereo not given) | inactive | –
8 | O=C1C[C@@H]2OCC=C3CN4CC[C@]56c7ccccc7N1[C@H]5[C@H]2[C@H]3C[C@H]46 | inactive | –
9 | Nc1ccc(N=Nc2ccccc2)cc1 | inactive | –
10 | S=C=Nc1ccccc1 | inactive | –
11 | O=C(N[C@@H]1N=C(c2ccccc2F)c2cccc3c2N(CC3)C1=O)c1cc2ccccc2[nH]1 | 6.68 µM (active) | –
12 | CC1CN1 (stereo not given) | inactive | –
13 | CN(C)C(=S)SSC(=S)N(C)C | 94.4 nM (active) and 269 nM (active) and 15.4 nM (active) | –
14 | c1ccc2c(c1)cc1ccc3cccc4ccc2c1c34 | inactive | –
15 | CN=C=O | inactive | –
16 | CCCCc1ccccc1 | inactive | –
17 | C1=CCC=C1 | inactive | –
18 | CCCCN(CCCC)C(=S)[S-].CCCCN(CCCC)C(=S)[S-].[Ni+2] | inactive | –
19 | O=S1OCC2C(CO1)C1(Cl)C(Cl)=C(Cl)C2(Cl)C1(Cl)Cl (stereo not given) | 61.2 µM (active) and 61.1 µM (active) | –
20 | [O]=[Cr][O][Cr]=[O] | inactive | –

Row | SMILES | Potency | activity, negative = inhibition
21 | COc1c2c(cc3c1OCO3)CCN(C)C2 | inactive | –
22 | CCCC[N+]1(C)CCCC1 (tested in a mixture with another compound) | inactive | –
23 | C#CC1(O)CCCCC1 | inactive | –
24 | O=C1C(Cl)=C(Cl)C(=O)C(Cl)=C1Cl | 9.65 µM (active) and 5.45 µM (active) | –
25 | Cc1cnc2c(C(=O)O)c(Cl)ccc2c1 | inactive | –
26 | COC(=O)C(C)N(C(=O)c1ccco1)c1c(C)cccc1C (stereo not given) | inactive | –
27 | CCC1COC(Cn2cncn2)(c2ccc(Cl)cc2Cl)O1 (stereo not given) | inactive | –
28 | Cc1ccccc1OP(=O)(Oc1ccccc1C)Oc1ccccc1C | 54.7 µM (active) | –
29 | CCCCC(CC)COC(=O)OOC(C)(C)C (stereo not given) | inactive | –
30 | Clc1c(Cl)c(Cl)c(Cl)c(Cl)c1Cl | – | 0.884% [at 8.44 µM]
31 | N#Cc1ccc(N(CC(N)=O)CC(F)(F)F)cc1C(F)(F)F | inactive | –
32 | CC[C@]1(O)CC[C@H]2[C@@H]3CCC4=CCCC[C@@H]4[C@H]3CC[C@@]21C | 8.41 µM (active) | –
33 | CCCCn1cc[n+](C)c1 (tested in a mixture with another compound) | inactive | –
34 | Oc1cccc(Cl)c1Cl | inactive | –
35 | COP(=S)(NC(C)C)Oc1ccc(C)cc1[N+](=O)[O-] (stereo not given) | inactive | –
36 | Oc1ccc(Cl)c(Cl)c1 | 60.2 µM (active) | –
37 | CC(C)N(C(=O)CCl)c1ccccc1 | 68.6 µM (active) and 48.6 µM (active) | –
38 | O=[N+]([O-])c1ccc(CCl)cc1 | inactive | –
39 | COP(=S)(OC)Oc1ccc([N+](=O)[O-])c(C)c1 | inactive | –
40 | ClC1(Cl)C2(Cl)C3(Cl)C4(Cl)C(Cl)(Cl)C5(Cl)C3(Cl)C1(Cl)C5(Cl)C24Cl (stereo not given) | inactive | –
